Hits are enriched below; roughly 10% of the tested compounds scored in any of these assays.
FLuc inh – inhibitors of firefly (Photinus pyralis) luciferase. P08659. purified P. pyralis luciferase, luminescence, biochemical. Potency, µM (highest dose often 115 µM), actives largely listed as inhibitors. 76,000 tested, 2.5% active. AID 1347043; further: nearly all actives have a fitted effect of over 65% in size
Target sequence (P08659 whole entry, looked up): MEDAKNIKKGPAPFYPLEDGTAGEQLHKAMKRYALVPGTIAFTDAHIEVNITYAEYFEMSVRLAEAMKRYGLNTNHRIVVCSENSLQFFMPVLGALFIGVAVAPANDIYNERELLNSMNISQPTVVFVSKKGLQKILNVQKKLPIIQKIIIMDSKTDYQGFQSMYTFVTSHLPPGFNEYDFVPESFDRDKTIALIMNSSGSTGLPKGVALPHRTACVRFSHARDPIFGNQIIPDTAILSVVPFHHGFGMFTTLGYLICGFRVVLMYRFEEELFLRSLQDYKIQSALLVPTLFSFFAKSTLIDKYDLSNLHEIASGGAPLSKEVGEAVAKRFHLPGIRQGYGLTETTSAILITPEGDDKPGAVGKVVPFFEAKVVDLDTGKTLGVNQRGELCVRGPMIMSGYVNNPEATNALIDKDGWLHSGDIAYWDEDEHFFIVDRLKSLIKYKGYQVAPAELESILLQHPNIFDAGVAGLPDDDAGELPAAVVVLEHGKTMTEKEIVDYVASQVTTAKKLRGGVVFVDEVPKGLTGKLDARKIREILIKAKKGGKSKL
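Cell-free enzyme assay, 10nM P. pyralis luciferase, luciferin and ATP each at 10uM. Inhibition profiled over a 6-point titration, read as luminescence.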
hNpr1 antagonist – blocks ANP-stimulated signaling of human Npr1 receptor; AID 1347048; 76,000 tested, 1.6% active; Potency, µM (top dose mostly 46.3 µM), without a hit: at the top dose activity change, negative = inhibition, most hits filed as inhibitors; HEK293 hNpr1 GloSensor cGMP, ANP-stimulated luminescence; calls by dose curve; further: nearly all actives have a fitted effect of over 60% in size
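Compound pre-incubated 30 min at room temperature on GloSensor-loaded HEK293 cells stably carrying hNpr1 and the pGS-40F cGMP biosensor. Stimulation uses hNppA at 0.1 nM final; luminescence is taken at baseline and 20 min post-agonist.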
GPT2 inhibitor – GPT2 alanine aminotransferase inhibition; Q8TD30; Recombinant GPT2, coupled pyruvate oxidase/HRP Amplex Red fluorescence; Potency, µM (highest dose often 57.7 µM), inactives show top-dose activity change, negative = inhibition, most hits filed as inhibitors; 100,000 tested, 0.25% active; further: nearly all actives have a fitted effect of over 60% in size
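Recombinant GPT2 (10ng/uL) with 250uM a-KG and 2mM L-alanine, 30 min at room temperature, in HEPES pH 7.5 buffer. Pyruvate detected by pyruvate oxidase/HRP/Amplex Red fluorescence after 30 min in the dark; AOA (50uM) as positive control.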
HEK cytotox – cytotoxic compounds in HEK 293 cells. HEK 293 viability, ATP luminescence (CellTiter-Glo), 48-72 h. Potency, µM (doses to about 115 µM), without a hit: at the highest dose activity change, negative = cytotoxicity, hits mostly inhibitors. 94,000 tested, 6.6% active; further: nearly all actives have a fitted effect of over 60% in size
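HEK 293 cells at 250 cells/well were exposed to compounds by pintool transfer for 48 or 72 hr at 37 degree Celsius, 5% CO2. Viability was read as ATP-coupled luminescence with CellTiter-Glo after 10 min at room temperature.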
3T3 cytotox – NIH 3T3 cell cytotoxicity; NIH 3T3 viability, CellTiter-Glo ATP luminescence, 48-72 h; Potency, µM (doses to about 96.7 µM), for inactives: at the highest dose activity change, negative = cytotoxicity, hits mostly inhibitors; 94,000 tested, 4.3% active; AID 1345082; further: nearly all actives have a fitted effect of over 55% in size
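Viability of NIH 3T3 cells after 48 or 72 hr compound treatment at 37 °C was assessed by CellTiter-Glo, with luminescence imaged following a 10 min room-temperature step.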
* = called active by the depositor; i = inactive; ? = inconclusive; / = not tested or not shown; [ ] = remark or other dose. Unless noted, the call rests on the fitted dose curve; in most records, active means well fitted curve in the direction sought with a large enough effect; inconclusive means small, poorly fitted or top-dose-only effect, or another doubt; inactive means no such curve, though single readings can be large; an effect the other way counts as inactive or inconclusive. On the % scale 0 is the no-effect control and ±100 the full control effect; potency means the concentration at half of the fitted maximal effect.

SMILES	FLuc inh	hNpr1 antagonist	GPT2 inhibitor	HEK cytotox	3T3 cytotox
CCCNC(=O)N1CCC2(CC1)N(c1ccccc1)C(=O)CS2=O (stereo not given)	/	/	i	-1%	?
O=C(Cc1ccc(F)cc1)N1CCN(C(=O)c2nc3cccnc3n(C3CCCC3)c2=O)CC1	/	/	-29%	-22%	?
CC(C)C[C@@H]1N[C@H](C(=O)NC(C)C)Cc2cn(Cc3ccncc3)c3cccc1c23	i	?	-4%[88.5 µM]	?	32µM*
CCN(CC)Cc1nc(C2(O)CCN(Cc3ccccc3C(F)(F)F)CC2)cs1	i	8%[70.6 µM]	-19%[88.5 µM]	89µM*	?
Cc1ccc(Nc2ccnc(N3CCCN([S+](=O)([O-])c4c(C)noc4C)C3)n2)cc1	/	/	i	?	?
COCCN1Cc2[nH]nc(-c3ccc(OC)c(F)c3)c2CC1=O	i	3%[70.6 µM]	-5%[88.5 µM]	2%[172 µM]	79µM*
CC(C)Oc1ccc(C(=O)NC2CCN(c3cnn(C)c(=O)c3)CC2)cc1	i	0%	-6%	-2%	-9%
CC1=C[C@@H](CC#N)[C@H](C(C)C)C[C@H]1CC(=O)NC1CCCCC1	i	1%[70.6 µM]	3%[88.5 µM]	89µM*	?
Cc1cc(C)cc(-c2ccc(CN3C4CCC3CN(C(=O)c3ccncc3)C4)cc2)c1	/	/	4%	45µM*	?
COCc1nc(CCNC(=O)CCc2nc(-c3cccc(C)c3)no2)no1	/	/	i	-2%	-11%
Cc1ccc(NC(=O)COc2cccc(-c3nnc4n3CCCC4)c2)cc1	i	4%	i	-10%	-20%
Cc1ccccc1CN1CCc2nc(C(=O)N3CCOCC3)oc2CC1	?	?	i	?	?
COc1ccc(NC(=O)c2nc3sccn3c2-c2ccccc2)cc1	/	/	-8%[88.5 µM]	?	?
CC(C)CNC(=O)C1COC2(CCCCC2)N1C(=O)c1cccc([N+](=O)[O-])c1 (stereo not given)	i	2%	i	-15%	-28%
Cc1cc(=O)n(CC(=O)Nc2ccc(C)c(C)c2)c(N2CCc3ccccc3C2)n1	i	-13%	i	?	-2%
CCOc1cc(C(=O)N2CCC(Cc3nc(-c4ccc(F)cc4)no3)CC2)cc(OCC)c1OCC	i	?	-15%	35µM*	32µM*
COc1ccc(Nc2ccnc(N3CCN(C(=O)c4cccc(Cl)c4)CC3)n2)cc1	/	/	-8%	28µM*	28µM*
COCCN1C(=O)c2ccccc2C(C(=O)Nc2nc(C)c(C)s2)C12CCCC2 (stereo not given)	i	4%	2%	-19%	?
COCCN1CCNc2cc(-c3ccc(Oc4ccccc4)cc3)ncc2C1	28µM*	?	-15%[88.5 µM]	50µM*	45µM*
CCCS(=O)(=O)N1CCCC1c1nc2ccccc2s1 (stereo not given)	i	9%	-38%	?	-29%
Cc1ccccc1N1CCCN(Cc2cccc(CCN)c2)CC1	i	-4%	?	28µM*	?
CCN1CCC(OCCCNC(=O)c2ccc(CC3CCN(C(C)=O)CC3)cc2)CC1	/	/	4%	?	?
CCc1ccc(C(=O)N2CCC(n3cnnc3-c3ccccc3)CC2)cc1	i	-1%	1%	1%	-8%
OCC1(CN2CCCC2)CCN(Cc2ccc3ccccc3c2)CC1	i	3%	0%	40µM*	40µM*
CN(Cc1cccnc1)c1nc2c(c(=O)[nH]1)CCN(Cc1cccc(Cl)c1F)CC2	i	-12%	-10%	25µM*	?
SMILES	FLuc inh	hNpr1 antagonist	GPT2 inhibitor	HEK cytotox	3T3 cytotox
O=C(Nc1ccc2c(c1)OCCO2)N1CCC(Cc2noc(C3CCOCC3)n2)C1 (stereo not given)	18µM*	-13%	-15%	-7%	-35%
COc1ccc(Cl)cc1-c1ccc2c(c1)C(=O)N1CCN(C(=O)c3ccccc3)C[C@@H]1C(=O)N2	i	2%	?	28µM*	?
COc1cccc(-c2cn3cc(C(=O)Nc4ccc(C)cc4)nc3s2)c1	/	/	i	?	?
Cc1cc(C)cc(-c2ccc(CN3CCCC(NC(=O)c4ccncc4)C3)cc2)c1 (stereo not given)	/	/	-17%	28µM*	25µM*
Cc1oc(C(O)c2ccccc2)nc1C(=O)Nc1ccc2[nH]ccc2c1 (stereo not given)	50µM*	-5%[70.6 µM]	4%[88.5 µM]	100µM*	?
CC(=O)N1CCN(C(=O)CCC2CCN(c3cc(NC4CC4)ncn3)CC2)CC1	i	?	?	?	-24%
FC(F)(F)c1ccc(CN2CC[C@H](c3nc4ccc(C(F)(F)F)cc4[nH]3)C2)cc1	?	?	-22%[88.5 µM]	35µM*	32µM*
O=C(c1n[nH]c2c1CCCC2)N1CCC2(CC1)N=C(c1ccccc1)NO2	28µM*	-24%	i	?	-16%
COc1ccc(C(=O)N2CCC(Cc3noc(C4CCOCC4)n3)C2)cc1F (stereo not given)	i	-1%	2%	-7%	-2%
COc1ccc(-c2nc(C3CN(C(=O)Nc4cccc(F)c4)C3)no2)cc1	i	?	i	-19%	-8%
Cc1nc2ccc(Cl)cn2c1C(=O)NC1CCOC2(CCOCC2)C1 (stereo not given)	i	5%	-8%[11.5 µM]	i	4%
CC1Oc2ccc(NC(=O)c3ccc(Cl)cc3)cc2CN(Cc2cc(F)cc(F)c2)C1=O (stereo not given)	i	-23%	i	20µM*	?
Cc1nn(-c2ccc(F)cc2)c(C)c1[C@@H]1C=C[C@@H](NC(=O)c2ccco2)C1	?	?	i	?	?
CCOCCCNC(=O)C1CCCN1Cc1cccc(-c2cccc(OC)c2)c1 (stereo not given)	/	/	i	25µM*	32µM*
CC1=C[C@@H](CNC(=O)c2ccccc2)[C@H](C(C)C)C[C@H]1Cc1nnc(-c2cncn2C)o1	i	-15%[70.6 µM]	-7%[88.5 µM]	79µM*	100µM*
O=C1Cc2c(-c3ccc4c(c3)OCO4)n[nH]c2CN1CC1CCOCC1	i	3%[70.6 µM]	-7%[88.5 µM]	-28%[172 µM]	10µM*
O=C(NC1CCCC1)C1CCCN1Cc1ccc(-c2cncnc2)cc1 (stereo not given)	/	/	-3%[88.5 µM]	?	?
COc1ccc2c(C)c(C(=O)N3CCOC(c4ccc(F)cc4)C3)oc2c1 (stereo not given)	i	-14%	-33%	?	?
CN(Cc1ccccc1C(F)(F)F)C(=O)Cc1cccc(Cl)c1	i	0%[70.6 µM]	i	79µM*	?
O=C(c1ccc(-c2ccc(N3CCCCC3)nc2)cc1)N1CCCC1	28µM*	?	-1%	?	40µM*
COc1ccc(C(=O)N2CCCC2C(=O)N2CCC(c3ccccc3)CC2)cc1 (stereo not given)	/	/	i	-24%	-9%

Source: PubChem (National Center for Advancing Translational Sciences (NCATS))
